Hit rate of the full screen: of about 220,000 compounds, about 2,400 (1.1%) were called active. Not shown: some 7% with an inconclusive outcome. The call rests on the fitted dose curve; in most records, active means well fitted inhibition curve with a large enough effect; inconclusive means small, poorly fitted or top-dose-only effect, or effect the other way; inactive means no such curve, though single readings can be large or run the other way. The full list was thinned out, with actives kept by preference.
test: qHTS Multiplex Assay to Identify Dual Action Probes in a Cell Model of Huntington: Aggregate Formation (GFP); conditions: PC12 HttQ103-GFP aggregates, Acumen cytometry, 40 h; series mostly up to 9.22 µM; further: nearly all actives have a fitted effect of over 60% in size
Excerpt: NIH Chemical Genomics Center [NCGC]
NIH Molecular Libraries Probe Production centers Network [MLPCN]
Assay Submitter (PI): Wei Zheng
Huntington's disease is a neurodegenerative disorder caused by a trinucleotide repeat expansion in Exon 1 of the Huntingtin gene. The CAG trinucleotide encodes glutamine and polyglutamine expansions cause cell death in selective areas of the brain. Huntington polyglutamine repeats have the tendency to form aggregates which are observable in later stages of the disease. The exact nature of the aggregates, whether toxic, protective, or insignificant, is unclear.
A stable PC12 cell line containing a gene fusion of Exon 1 of the Huntingtin gene linked to GFP under the control of the inducible ecdysone promoter were used as the cell-based model of Huntington Disease for high throughput screening. Exon 1 of the Huntingtin gene contained an expansion of 103 polyglutamines (Q103) which, when expressed, caused cell death and distinct, bright GFP aggregates. The amount of cell death and the size and intensity of GFP aggregates increased over time and induction level. The cell death were quantified with a measurement of ATP content in the cells. A maximal 40-50% of cell death was observed when the Huntington gene was induced in this cell line.
We optimized this assay in a homogeneous 1536 well format. A quantitative high throughput screen (qHTS) was conducted on the PC12 cells which were induced to express the toxic fusion construct. Small molecules which reduced aggregate formation were identified bu using a laser scanning cytometer calibrated to detect the aggregates in cell lysates.
PC12 cells stably containing a construct with an ecdysone inducible promoter expressing GFP fused to the exon 1 of HTTQ103 (Huntington protein which containing a 103 ployglutamine expansion) were used.
NCGC Assay Protocol Summary:
Sequence, Parameter, Description
1, Reagent, 5 uL 1500 cells/well 1536 TC treated White clear bottom plate
2, Compound, 23 nL Tebufenozide inducer (100 nM final) to all columns
3, Compound, 23 nL 40 uM to 0.5 nM Libraries
5, Reagent, 5 ul ATPLite cell death assay reagent
6, Detector, Aggregate quantitation by Acumen Explorer
Media consisted of phenol red free DMEM + 5% equine serum (Hyclone # SH30072.03 ), 5% supplemented Bovine Calf Serum (Hyclone # SH30074.03 ), 1x pen/strep, no G418
Acumen Explorer was used to quantitate GFP aggregates using the following criteria: […] laser excitation, 500-530 nm emission, the PMT was set at a voltage of 450 volts, and objects ranging in size of […] in size having a signal of 6 STDEV above background were collected.
Control columns: 1 = DMSO, 2= 2 uM teb dilns (1:1), 4 = 100 nM Teb inducer. Sample columns received 100 nM Teb.
Potency means the concentration at half of the fitted maximal effect.

Potency, inactive:
Cc1ccc(-c2c[n+](=O)c3c(n2[O-])CCC3)cc1
CC(NC(=S)Nc1ccccc1)C(c1cccs1)N1CCOCC1 (configuration not stated)
C=CCNC(=S)NNC(=O)c1cc(Cl)ccc1OC
Cc1ccc(NC(=O)c2ccc(S(=O)(=O)NCC3CCCO3)cc2)cc1C (configuration not stated)
Cc1nnc(C)c2c(C)n(N)c(C)c12
Cc1nnc(SCC(=O)N2CCc3ccccc3C2)s1
CCCC(=O)Nc1ccc(C(=O)N/N=C/c2ccc[nH]2)cc1
CCCCC(C(=O)OCC(=O)c1ccc(OC)cc1)N1C(=O)c2ccccc2C1=O (configuration not stated)
COc1ccc(S(=O)(=O)N(CC(=O)N/N=C/c2ccccc2C(=O)O)c2ccccc2OC)cc1
Oc1ccc(Br)cc1C=Nc1ccc2[nH]ncc2c1
O=C(Nc1cn(-c2ccccc2)nc1-c1ccccc1)c1ccccc1
CCN1/C(=C/C(=S)Nc2ccccc2)Sc2ccccc21
COc1ccc(/C=C/c2nnc(NC(=O)C(C)C)s2)cc1
CCOC(=O)c1cc2n(c1N)-c1ccccc1C2=O
COc1cccc(OC)c1C(=O)Nc1ccc(Cc2ccncc2)cc1
O=C(O)c1cccc(NC(=O)c2cc(-c3cccc(Cl)c3)nc3ccccc23)c1
Cc1nc(=O)c(-c2ccccc2)c(C)n1-c1ccc(Br)cc1
c1ccc2c(c1)OCC(CNc1ncnc3nc[nH]c13)O2 (configuration not stated)
CN(NC(=O)c1ccccc1)c1nc2ccccc2nc1C(F)(F)F
c1ccc2sc(NN=C3CCCC3)nc2c1
O=C(Nc1ccc(S(=O)(=O)Nc2nccs2)cc1)c1cc(=O)[nH]c2ccccc12
CCCCNc1nc2c(c(=O)[nH]c(=O)n2C)n1CCOc1ccccc1
COc1ccc(N(Cc2ccccc2)S(=O)(=O)c2cccc(C(=O)O)c2)cc1
CCNC(=S)N1CCN(C(=O)c2ccco2)CC1
COc1ccc(CCN2C(=O)CC(N3CCC(C(N)=O)CC3)C2=O)cc1OC (configuration not stated)
Cc1cc(CO)nn1-c1ccc([N+](=O)[O-])cc1
O=C(NC(=O)c1ccccc1N1CCCCC1)Nc1ccc(Br)cc1
CCn1c(NCCc2ccc(OC)c(OC)c2)nc2c1c(=O)n(C)c(=O)n2C
CCOC(=O)CNC(=O)CSc1nnnn1-c1cc(C)ccc1C
Cc1cccc(Cn2c(SCCO)nc3c2c(=O)n(C)c(=O)n3C)c1
O=C(Cc1ccc2c(c1)CCCC2)Nc1ccccc1Cl
Cc1nc(CNS(=O)(=O)c2cccnc2)cs1
COC(=O)c1ccccc1NC(=O)c1ccccc1NS(C)(=O)=O
CC(=O)NC(CC(=O)Nc1nccs1)c1ccccc1 (configuration not stated)
OCC(CO)NC1C[C@](O)(CO)[C@@H](O)[C@H](O)[C@H]1O (some centres not stated)
COc1ccccc1N(C)S(=O)(=O)c1ccc(C(=O)NC2CCCCCC2)cc1
CN(c1ccc(OCC(=O)NC2=NCCS2)cc1)S(=O)(=O)c1ccc(F)cc1
CC(C)=NN1C(=O)c2ccccc2NC1(C)C
O=c1c2ccccc2nc2n1C(CSc1ccc(Cl)cc1)CN2 (configuration not stated)
Cc1[nH]c2ccccc2c1C(=O)COC(=O)C(C)C
O=C(Nc1nncs1)c1cccc(S(=O)(=O)N2CCCCC2)c1
COc1cc(NC(=O)c2cccnc2SC)cc(OC)c1
COC(=O)CNc1nc(Cl)nc(N2CCC(C)CC2)n1
CCN(CC)S(=O)(=O)c1ccc(N(C)CCc2ccc(OC)c(OC)c2)nc1
Cc1ncn2cc(-c3ccc(Cl)cc3Cl)[nH]c(=O)c12
CC(=O)Nc1ccc(/C=C/C(=O)c2ccccc2)cc1
c1ccc(-c2nnc(N3CCOCC3)c3ccccc23)cc1
CCCC(=O)Nc1nnc(-c2ccccc2)o1
COc1cccc(Nc2nnc(SCC(=O)N3CC(=O)Nc4ccccc43)s2)c1
CC(=O)c1sc(NC(=O)c2ccc(C)cc2)nc1C
Nc1ccc(C(=O)OCC(=O)NC2CCS(=O)(=O)C2)cc1[N+](=O)[O-] (configuration not stated)
CCN(CC)S(=O)(=O)c1ccc(Cl)c(NC(=O)c2ccncc2)c1
Clc1cccc(-c2nc(NCC3CCCO3)c3ccccc3n2)c1 (configuration not stated)
Cc1cccc(NC(=O)c2sc3nc4c(c(-c5ccco5)c3c2N)CCC4)c1
COc1ccc(C(=O)N/N=C(\C)CC(=O)Nc2ccc(Cl)cn2)cc1
Cn1nnc(NC(=S)NC(=O)c2ccccc2)n1
COC(=O)c1ccc(CN(c2ccccc2OC)S(=O)(=O)c2cccs2)o1
C=CCSc1nc(N)cc(=O)[nH]1
O=C(/C=C/Nc1ccc(S(=O)(=O)Nc2cnc3ccccc3n2)cc1)c1cccnc1
O=P(O)(O)OC[C@H](O)CO
CN(CC(O)COc1ccc(S(=O)(=O)N2CCOCC2)cc1Cl)C1CCCCC1 (configuration not stated)
CCCc1nc2oc3c(=O)[nH]cnc3c2c2c1COC(C)(C)C2
C/C(=N\OCC(=O)O)c1ccc(Cl)cc1
CCOC(=O)N1CCN(C(=O)c2ccc(S(=O)(=O)c3ccc(C)cc3)c(NC(C)=O)c2)CC1
COc1cc(/C=N/Nc2nc3ccccc3s2)ccc1O
Cc1c(NC(=O)C(=O)N/N=C/c2cccs2)c(=O)n(-c2ccccc2)n1C
Cc1cc(C)cc(OCC(=O)O/N=C(\N)Cc2ccc([N+](=O)[O-])cc2)c1
O=C(CNC(=O)C(c1ccccc1)c1ccccc1)N/N=C\c1ccc2c(c1)OCO2
CC1CCCCN1S(=O)(=O)c1ccc(S(=O)(=O)N(CC(=O)Nc2ccccc2)Cc2cccs2)cc1 (configuration not stated)
CC(=O)Nc1nc(C)c(-c2csc(Nc3ccc(S(N)(=O)=O)cc3)n2)s1
COc1ccc(OC)c(C(=O)CSc2nnc(-c3cccs3)o2)c1
O=C(Nc1nnc(-c2ccco2)o1)c1ccc(S(=O)(=O)N2CCOCC2)cc1
CCn1c(SCc2ccc(C)cc2)nnc1-c1nn(-c2ccccc2)ccc1=O
Cn1c(=O)c2c(nc(NCc3ccccc3)n2CC(N)=O)n(C)c1=O
COc1ccc(OCCC(=O)c2ccc(OC)cc2)cc1
O=C(CSc1nc2ccccc2[nH]1)c1cccs1
CC(=O)NC(=O)c1ccccc1O
COC(c1ccccc1)(c1ccccc1)C(Oc1nc(C)cc(C)n1)C(=O)O (configuration not stated)
CC(C)n1cnc2c(Nc3cccc(Cl)c3)nc(N(CCO)CCCO)nc21
CN(NC(=O)c1ccccc1F)c1nc(C(F)(F)F)nc2ccccc12
CN(C)C(=O)c1coc2nc3ccccc3nc12
CCC(=O)/C=C1\Sc2ccccc2N1CC
Cc1ccc(S(=O)(=O)NCc2csc(C)n2)c(C)c1
Cc1cc(Nc2ccc(Cl)cc2)nc(N2CCOCC2)n1
O=C(NCCN1CCOCC1)c1ccc2c(c1)N(Cc1ccc(Cl)cc1)CCS2
C/C(=N\NC(=O)Cc1ccc(F)cc1)c1ccc(F)cc1
CCOC(=O)N1CCN(C(=O)c2cc3c(-c4ccc(Cl)cc4)nn(C)c3s2)CC1
Cn1c(=O)c(=O)n(C)c2cc(S(=O)(=O)NCCN3CCN(c4ccccc4F)CC3)ccc21

Potency, active:
CCCCNc1nc2c(c(=O)n(C)c(=O)n2C)n1Cc1cccc(OC)c1 7.08 µM
Fc1ccc2[nH]c3c(N4CCN(Cc5ccc6c(c5)OCO6)CC4)ncnc3c2c1 3.55 µM
CC[n+]1c(C)n(-c2ccccc2)c2ccc(NC(C)=O)cc21 3.98 µM
OCCCNc1nccc(-c2cc(Nc3cccc(Cl)c3)ncn2)n1 0.794 µM
COC(=O)C(C)Sc1nc2c(c(=O)n(C)c(=O)n2C)n1Cc1cccc(C)c1 (configuration not stated) 28.2 µM
Cc1[nH]n(-c2ccccc2)c(=O)c1/C=N/NC(=O)c1ccoc1C 7.08 µM
COc1ccc(CS(=O)/C(Cl)=C(/Cl)C(=O)Nc2ccc(OC)nc2)cc1 (configuration not stated) 5.01 µM
Cc1nc(CNS(=O)(=O)c2ccc(Oc3ccccc3)cc2)cs1 10 µM
O=C(Cc1c(F)cccc1Cl)Nc1ncc([N+](=O)[O-])s1 10 µM
NS(=O)(=O)c1ccc(Nc2nc(-c3ccccc3)cs2)cc1 11.2 µM
Cc1c(Cl)c([N+](=O)[O-])nn1Cc1ccc(C(=O)N/N=C\c2cc(Cl)ccc2O)o1 1.58 µM
CCc1cc2c(N3CCN(c4nnc(CC)s4)CC3)ncnc2s1 17.8 µM
CCn1c(/C=C/c2ccc([N+](=O)[O-])o2)nc2ccccc2c1=O 11.2 µM
COc1cc(NC(=O)c2ccccc2NS(=O)(=O)c2ccc(Cl)s2)cc(OC)c1 3.98 µM
O=C(CSc1nc(-c2ccco2)cc(C(F)(F)F)n1)NCc1cccs1 15.8 µM
OCC(CO)(CO)NCc1ccc(-c2ccccc2)cc1 11.2 µM
CC(Oc1ccc2ccccc2c1)C(=O)NNC(=S)NC(=O)c1ccco1 (configuration not stated) 11.2 µM
O=c1c([N+](=O)[O-])cccn1Cc1ccc(F)cc1Cl 10 µM
Cc1ccc(F)cc1NC(=O)Cc1nn(C)c(=O)c2ccccc12 14.1 µM
COc1ccccc1Oc1ccc(S(=O)(=O)Nc2cccnc2)cc1 11.2 µM
CSc1nc(-c2ccccc2)nc(C(Cl)Cl)n1 11.2 µM
CCN1/C(=C/c2ccc3ccc(C)cc3[n+]2CC)Sc2ccccc21 7.94 µM
CCOC(=O)N1CCN(C(=O)C2CCN(c3ncnc4c3sc3cccc(F)c34)CC2)CC1 10 µM
Cn1c(=O)n(C)c(=O)n(CC(=O)N2CCCCC2)c1=O 3.55 µM
